# Results: PubChem BioAssay AID1159580 (chemical genetic matrix, 2015)
# Hit rate of the full screen: of about 5,500 compounds, about 2,000 (36%) were called active. Roughly 18% stayed inconclusive and do not appear here. Some of the results follow. A number with no mark means an inactive call. Rule as the data show it: active = normalized growth mostly below about 0.91 (no sharp cut-off); inconclusive = no clear call, values can overlap the other calls; inactive = mostly above about 0.92.
# Experiment: chemical genetic growth profiling, strain panel (AID 1159580);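 also: tested at 20 µM; growth read once vehicle control cultures reached saturation at 30 °C; 1 = growth at the plate median or of vehicle wells; lower values mean less growth of the strain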
# Conditions: growth OD
structure (smiles),measurement,setting,value
COc1cc(OC)cc(OC)c1,normalized growth,"S. cerevisiae deletion strains, locus YAL013W, strain DEP1, hits give low values",1.01
same,normalized growth,"S. cerevisiae deletion strains, locus YBR021W, strain FUR4, hits give low values",1.02
same,normalized growth,"S. cerevisiae deletion strains, locus YBR229C, strain ROT2, hits give low values",1.01
same,normalized growth,"S. cerevisiae deletion strains, locus YCL029C, strain bik1, hits give low values",0.743 (active)
same,normalized growth,"S. cerevisiae deletion strains, locus YDL035C, strain GPR1, hits give low values",1.02
same,normalized growth,"S. cerevisiae deletion strains, locus YDL074C, strain BRE1, hits give low values",1.01
same,normalized growth,"S. cerevisiae deletion strains, locus YDL101C, strain DUN1, hits give low values",1
same,normalized growth,"S. cerevisiae deletion strains, locus YDL134C, strain PPH21, hits give low values",1
same,normalized growth,"S. cerevisiae deletion strains, locus YDL185W, strain tfp1, hits give low values",0.982
same,normalized growth,"S. cerevisiae deletion strains, locus YDL192W, strain arf1, hits give low values",0.102 (active)
same,normalized growth,"S. cerevisiae deletion strains, locus YDR101C, strain arx1, hits give low values",0.529 (active)
same,normalized growth,"S. cerevisiae deletion strains, locus YDR150W, strain NUM1, hits give low values",1.01
same,normalized growth,"S. cerevisiae deletion strains, locus YDR162C, strain NBP2, hits give low values",1.02
same,normalized growth,"S. cerevisiae deletion strains, locus YDR318W, strain mcm21, hits give low values",0.0697 (active)
same,normalized growth,"S. cerevisiae deletion strains, locus YDR388W, hits give low values",0.0643 (active)
same,normalized growth,"S. cerevisiae deletion strains, locus YDR502C, strain sam2, hits give low values",0.159 (active)
same,normalized growth,"S. cerevisiae deletion strains, locus YEL061C, strain CIN8, hits give low values",1
same,normalized growth,"S. cerevisiae deletion strains, locus YER110C, hits give low values",0.305 (active)
same,normalized growth,"S. cerevisiae deletion strains, locus YER155C, strain BEM2, hits give low values",1.01
same,normalized growth,"S. cerevisiae deletion strains, locus YER167W, strain BCK2, hits give low values",1.01
same,normalized growth,"S. cerevisiae deletion strains, locus YGL078C, strain dbp3, hits give low values",0.299 (active)
same,normalized growth,"S. cerevisiae deletion strains, locus YGL086W, strain mad1, hits give low values",0.0586 (active)
same,normalized growth,"S. cerevisiae deletion strains, locus YGL248W, strain PDE1, hits give low values",1.01
same,normalized growth,"S. cerevisiae deletion strains, locus YGR078C, strain PAC10, hits give low values",1.01
same,normalized growth,"S. cerevisiae deletion strains, locus YGR135W, strain pre9, hits give low values",0.0735 (active)
same,normalized growth,"S. cerevisiae deletion strains, locus YGR229C, strain SMI1, hits give low values",1
same,normalized growth,"S. cerevisiae deletion strains, locus YGR252W, strain gcn5, hits give low values",0.24 (active)
same,normalized growth,"S. cerevisiae deletion strains, locus YHR030C, strain SLT2, hits give low values",1.01
same,normalized growth,"S. cerevisiae deletion strains, locus YHR079C, strain IRE1 (second series), hits give low values",0.598 (active)
same,normalized growth,"S. cerevisiae deletion strains, locus YHR094C, strain hxt1, hits give low values",0.147 (active)
same,normalized growth,"S. cerevisiae deletion strains, locus YHR129C, strain ARP1, hits give low values",1.01
same,normalized growth,"S. cerevisiae deletion strains, locus YHR200W, strain rpn10, hits give low values",0.124 (active)
same,normalized growth,"S. cerevisiae deletion strains, locus YIL066C, strain RNR3, hits give low values",1.01
same,normalized growth,"S. cerevisiae deletion strains, locus YIL073C, strain SPO22, hits give low values",1
same,normalized growth,"S. cerevisiae deletion strains, locus YIL125W, strain kgd1, hits give low values",0.263 (active)
same,normalized growth,"S. cerevisiae deletion strains, locus YIR030C, strain dcg1, hits give low values",0.317 (active)
same,normalized growth,"S. cerevisiae deletion strains, locus YJL095W, strain BCK1, hits give low values",1.01
same,normalized growth,"S. cerevisiae deletion strains, locus YJL134W, strain LCB3, hits give low values",1
same,normalized growth,"S. cerevisiae deletion strains, locus YJL168C, strain set2, hits give low values",0.206 (active)
same,normalized growth,"S. cerevisiae deletion strains, locus YJL187C, strain SWE1 (second series), hits give low values",1.02
same,normalized growth,"S. cerevisiae deletion strains, locus YJR043C, strain POL32, hits give low values",0.994
same,normalized growth,"S. cerevisiae deletion strains, locus YJR075W, strain HOC1, hits give low values",1
same,normalized growth,"S. cerevisiae deletion strains, locus YKL009W, strain mrt4, hits give low values",0.898
same,normalized growth,"S. cerevisiae deletion strains, locus YKL068W, hits give low values",1
same,normalized growth,"S. cerevisiae deletion strains, locus YKL085W, strain MDH1 (second series), hits give low values",0.211 (active)
same,normalized growth,"S. cerevisiae deletion strains, locus YKL085W, strain MDH1, hits give low values",0.211 (active)
same,normalized growth,"S. cerevisiae deletion strains, locus YKL190W, strain CNB1, hits give low values",1.01
same,normalized growth,"S. cerevisiae deletion strains, locus YKR001C, strain vps1, hits give low values",0.127 (active)
same,normalized growth,"S. cerevisiae deletion strains, locus YLR039C, strain RIC1, hits give low values",1.01
same,normalized growth,"S. cerevisiae deletion strains, locus YLR058C, strain SHM2, hits give low values",1.01
same,normalized growth,"S. cerevisiae deletion strains, locus YLR102C, strain apc9, hits give low values",0.106 (active)
same,normalized growth,"S. cerevisiae deletion strains, locus YLR262C, strain YPT6, hits give low values",1.04
same,normalized growth,"S. cerevisiae deletion strains, locus YLR268W, strain sec22, hits give low values",0.0897 (active)
same,normalized growth,"S. cerevisiae deletion strains, locus YLR330W, strain CHS5, hits give low values",1
same,normalized growth,"S. cerevisiae deletion strains, locus YLR342W, strain FKS1 (second series), hits give low values",0.983
same,normalized growth,"S. cerevisiae deletion strains, locus YLR371W, strain rom2, hits give low values",0.0926 (active)
same,normalized growth,"S. cerevisiae deletion strains, locus YLR418C, strain cdc73, hits give low values",0.104 (active)
same,normalized growth,"S. cerevisiae deletion strains, locus YML016C, strain PPZ1, hits give low values",1
same,normalized growth,"S. cerevisiae deletion strains, locus YML032C, strain rad52, hits give low values",0.853 (active)
same,normalized growth,"S. cerevisiae deletion strains, locus YML124C, strain tub3, hits give low values",0.181 (active)
same,normalized growth,"S. cerevisiae deletion strains, locus YMR078C, strain ctf18, hits give low values",0.231 (active)
same,normalized growth,"S. cerevisiae deletion strains, locus YMR223W, strain ubp8, hits give low values",0.0875 (active)
same,normalized growth,"S. cerevisiae deletion strains, locus YMR263W, strain SAP30, hits give low values",1.02
same,normalized growth,"S. cerevisiae deletion strains, locus YMR307W, strain GAS1, hits give low values",0.961
same,normalized growth,"S. cerevisiae deletion strains, locus YNL067W, strain RPL9B, hits give low values",1.02
same,normalized growth,"S. cerevisiae deletion strains, locus YNL128W, strain TEP1, hits give low values",1.02
same,normalized growth,"S. cerevisiae deletion strains, locus YNL153C, strain GIM3, hits give low values",1.02
same,normalized growth,"S. cerevisiae deletion strains, locus YNL233W, strain BNI4, hits give low values",1.02
same,normalized growth,"S. cerevisiae deletion strains, locus YNL250W, strain rad50, hits give low values",0.725 (active)
same,normalized growth,"S. cerevisiae deletion strains, locus YNL271C, strain bni1, hits give low values",0.351 (active)
same,normalized growth,"S. cerevisiae deletion strains, locus YNL298W, strain CLA4, hits give low values",0.725 (active)
same,normalized growth,"S. cerevisiae deletion strains, locus YNL307C, strain MCK1, hits give low values",0.0671 (active)
same,normalized growth,"S. cerevisiae deletion strains, locus YNL322C, strain KRE1, hits give low values",1.01
same,normalized growth,"S. cerevisiae deletion strains, locus YNR052C, strain pop2, hits give low values",1
same,normalized growth,"S. cerevisiae deletion strains, locus YOL006C, strain TOP1, hits give low values",0.948
same,normalized growth,"S. cerevisiae deletion strains, locus YOL147C, strain pex11, hits give low values",0.838 (active)
same,normalized growth,"S. cerevisiae deletion strains, locus YOR061W, strain CKA2, hits give low values",1
same,normalized growth,"S. cerevisiae deletion strains, locus YOR069W, strain VPS5, hits give low values",1
same,normalized growth,"S. cerevisiae deletion strains, locus YOR136W, strain idh2, hits give low values",0.104 (active)
same,normalized growth,"S. cerevisiae deletion strains, locus YOR144C, strain elg1, hits give low values",0.997
same,normalized growth,"S. cerevisiae deletion strains, locus YOR184W, strain ser1, hits give low values",0.0729 (active)
same,normalized growth,"S. cerevisiae deletion strains, locus YOR316C, strain cot1, hits give low values",0.096 (active)
same,normalized growth,"S. cerevisiae deletion strains, locus YPL055C, strain LGE1, hits give low values",1.02
same,normalized growth,"S. cerevisiae deletion strains, locus YPL241C, strain CIN2, hits give low values",1.01
same,normalized growth,"S. cerevisiae deletion strains, locus YPR119W, strain clb2, hits give low values",0.169 (active)
same,normalized growth,"S. cerevisiae deletion strains, locus YPR141C, strain kar3, hits give low values",1.01
same,normalized growth,"S. cerevisiae deletion strains, locus YPR163C, strain tif3, hits give low values",0.0751 (active)
same,normalized growth,"S. cerevisiae deletion strains, locus YPR167C, strain met16, hits give low values",0.0964 (active)
same,normalized growth,"S. cerevisiae deletion strains, strain wtn01, hits give low values",0.0632 (active)
same,normalized growth,"S. cerevisiae strains, strain wild type, hits give low values",1.01
